# Screens as filed in PubChem.
# The list is not random: actives were taken first. Their share in the collection is about 6.7%.
# T cruzi growth-1: T. cruzi proliferation inhibition | T. cruzi beta-gal in NIH3T3, GalScreen luminescence, 90 h | inhibition, % at 8.34 µM | actives 5.9% (n = 77,000);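 active = mean inhibition above about 93%, with at least 55% of replicates each passing it, limit read from the data, passing the limit was not always enough; inconclusive = only one of those two conditions holds; inactive = neither condition holds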
# Pf Dd2 inh: blocks growth of Plasmodium falciparum Dd2 parasites; P. falciparum Dd2 growth, SYBR Green, 72 h; active compounds read low; activity change, % at 10 µM; actives 2.3% (n = 94,000); in the data active = activity change below about -80%; inconclusive = no clear call, values can overlap the other calls
# C diff HTS: C. difficile growth inhibition | Clostridium difficile clinical isolate growth, OD600, 24 h; active compounds read low | growth activity, negative = inhibition, % at 16 µg/mL (by protocol) | actives 0.25% (n = 86,000) | AID 1259249;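 active = mean growth activity at or below -80% and every replicate also at or below -80%; inconclusive = mean at or below -80% but some replicate above -80%; inactive = mean growth activity above -80%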;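 note: 0% = DMSO wells and -100% = levofloxacin 16 µg/mL wells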
# T cruzi growth-2: Trypanosoma cruzi proliferation inhibition | shares compounds with T cruzi growth-1 | T. cruzi beta-gal in NIH3T3, GalScreen luminescence, 90 h | inhibition, % at 8.35 µM | actives 72% (n = 5,600) | AID 651739;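 active = mean replicate inhibition above about 95% and at least 55% of replicates individually reaching it, limit read from the data; inconclusive = only one of the two criteria is met; inactive = neither criterion is met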
# T cruzi growth-3: inhibitors of T. cruzi proliferation; shares compounds with T cruzi growth-1; actives 21% (n = 5,600); inhibition, % at 2.09 µM; T. cruzi beta-gal in NIH3T3, GalScreen luminescence, 90 h;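 active = mean inhibition above about 95%, with at least 55% of replicates also reaching it, limit read from the data; inconclusive = meets just one of the two conditions; inactive = meets neither condition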;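 note: plate controls were neutral control median for no effect and positive control median for full effect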
# NIH3T3 tox: NIH/3T3 (mouse) viability loss. shares compounds with T cruzi growth-1. NIH/3T3 viability, CellTiter-Glo ATP luminescence, 90 h. cytotoxicity (signal decrease), % at 8.35 µM. actives 14% (n = 5,600). AID 651742;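 active = mean signal decrease across replicates above about 35% based on untreated-well scatter, with enough replicates individually passing, limit read from the data; inconclusive = no rule stated though some were filed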;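 note: 0% = median of neutral control wells and 100% = median of positive control wells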
# 3T3 cytotox 2: kills mouse NIH/3T3 fibroblasts; shares compounds with T cruzi growth-1; NIH/3T3 viability, CellTiter-Glo ATP luminescence, 90 h; inhibition, % at 24.9 µM; actives 56% (n = 5,600); AID 651744;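 active = mean loss of cell viability signal at or above a set limit, and enough replicates individually reaching it; inconclusive = meets only the mean limit or only the replicate share; inactive = meets neither condition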;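 note: 0% = median of neutral control wells and 100% = median of positive control wells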
# * marks the source's active call; other numbers are inactive results; ? = inconclusive; nt = no result shown.
SMILES,T cruzi growth-1,Pf Dd2 inh,C diff HTS,T cruzi growth-2,T cruzi growth-3,NIH3T3 tox,3T3 cytotox 2
CC(C)NC(=O)N(C)C[C@H]1OCCCC[C@H](C)Oc2ccc(NC(=O)Nc3ccc(C(F)(F)F)cc3)cc2C(=O)N([C@@H](C)CO)C[C@H]1C,49,-33,9,nt,nt,nt,nt
COc1ccc(C#Cc2ccc3c(c2)O[C@@H](CN(C)C)[C@@H](C)CN([C@@H](C)CO)S3(=O)=O)cc1,51,-54,5,nt,nt,nt,nt
CN1[C@@H]2c3ccc(/C=C/c4ccccc4)c(=O)n3C[C@H]1[C@H](CO)[C@H]2C(=O)NC1CCCC1,nt,42,-9,nt,nt,nt,nt
C[C@H]1CN([C@@H](C)CO)C(=O)c2cccc(NC(=O)Nc3ccc(F)cc3)c2O[C@H]1CN(C)Cc1ccc(C(F)(F)F)cc1,55,-15,3,nt,nt,nt,nt
CO[C@H]1CN(C)C(=O)c2cc(NC(=O)Nc3ccc(Cl)cc3)ccc2OC[C@@H](C)N(C(=O)Nc2c(C)noc2C)C[C@@H]1C,-18,-15,-29,nt,nt,nt,nt
COc1ccc2c3c(n(C)c2c1)[C@H](CO)N(C(=O)C1CC1)CC31CCN(C(=O)CN(C)C)CC1,nt,-78,-3,nt,nt,nt,nt
O=C(C[C@@H]1CC[C@@H]2[C@H](COC[C@@H](O)CN2S(=O)(=O)c2ccc(F)cc2)O1)NCC1CC1,16,-2,-22,nt,nt,nt,nt
CCCN(C)C[C@@H]1Oc2cc(C#Cc3cccc(F)c3)ccc2S(=O)(=O)N([C@@H](C)CO)C[C@@H]1C,111*,nt,10,113*,61,7,102*
CCCNC(=O)N1[C@@H](C#N)[C@@H](c2ccc(C#Cc3cccc(F)c3)cc2)[C@@H]1CO,100*,-66,-15,103*,93,21,50*
CN1c2ccc(-c3ccc(F)cc3)cc2[C@H]2[C@H](CCN2C(=O)Nc2cc(F)ccc2F)[C@H]1CO,15,-8,56,nt,nt,nt,nt
COc1ccc(CN(C)C[C@H]2OCCCC[C@@H](C)Oc3ccc(NC(=O)Nc4ccc5c(c4)OCO5)cc3C(=O)N([C@@H](C)CO)C[C@@H]2C)cc1,94,-57,nt,nt,nt,nt,nt
C[C@@H]1CN([C@@H](C)CO)C(=O)c2cc(NC(=O)c3ccccc3)ccc2O[C@@H](C)CCCCO[C@H]1CN(C)Cc1ccccc1,102*,-85*,3,98*,67,-1,61*
CCCNC(=O)N[C@@H]1CC[C@H](CCn2cc(C3CC3)nn2)O[C@H]1CO,nt,-1,1,nt,nt,nt,nt
COc1ccc(S(=O)(=O)N(C)C[C@H]2Oc3ccc(NC(=O)CCC(F)(F)F)cc3C(=O)N([C@@H](C)CO)C[C@H]2C)cc1,nt,1,0,nt,nt,nt,nt
C[C@H](CO)N1C[C@H](C)[C@@H](CN(C)S(=O)(=O)c2cccs2)Oc2c(NC(=O)Nc3ccc(C(F)(F)F)cc3)cccc2C1=O,104*,-26,-5,82,20,11,57*
N#C[C@@H]1[C@@H](c2ccc(-c3ccncc3)cc2)[C@@H](CO)N1C(=O)Cc1ccccc1,?,-53,-3,-3,-125,27,28*
C[C@@H]1CCCCO[C@@H](CN(C)S(=O)(=O)c2ccccc2)[C@H](C)CN([C@H](C)CO)C(=O)c2cc(NC(=O)Nc3ccc(F)cc3)ccc2O1,99*,-75,-1,108*,88,20,11
C[C@@H]1CCCCO[C@@H](CN(C)C(=O)Nc2ccc(C(F)(F)F)cc2)[C@H](C)CN([C@@H](C)CO)C(=O)c2cc(NC(=O)Nc3ccc(F)cc3)ccc2O1,106*,10,0,101*,103*,-10,3
C[C@H]1CN([C@@H](C)CO)C(=O)c2cccc(NC(=O)Nc3ccc(F)cc3)c2O[C@@H]1CN(C)CC1CC1,15,10,10,nt,nt,nt,nt
COc1ccc(CN(C)C[C@@H]2OCCCC[C@H](C)Oc3ccc(NC(=O)Nc4ccc5c(c4)OCO5)cc3C(=O)N([C@H](C)CO)C[C@@H]2C)cc1,101*,-68,nt,94,106*,30,107*
CCC(=O)N1CC[C@@H]2[C@H]1c1cc(C#Cc3ccc(F)cc3)ccc1N[C@@H]2CO,51,-21,-16,nt,nt,nt,nt
C[C@H]1CN([C@@H](C)CO)C(=O)c2cccc(NC(=O)c3ccc(-c4nccs4)cc3)c2O[C@H]1CN(C)Cc1ccc(Oc2ccccc2)cc1,1,-35,nt,nt,nt,nt,nt
C[C@@H]1CCCCO[C@@H](CN(C)Cc2ccncc2)[C@H](C)CN([C@H](C)CO)C(=O)c2cc(NC(=O)Nc3ccc(C(F)(F)F)cc3)ccc2O1,88,-23,16,nt,nt,nt,nt
